Where “and” joins values, the source holds several entries; their conditions need not be identical. Equal values may be shown once. Records with an inconclusive call do not appear. Calls of active or inactive are those of the source. Unless noted, calls come from the whole dose curve; as a rule, active = well fitted curve in the direction sought with a large enough effect; inconclusive = small, poorly fitted or top-dose-only effect, or another doubt; inactive = no such curve, though single readings can be large; an effect the other way counts as inactive or inconclusive.
Columns and labels:
[1] = Quantitative High-Throughput drug screen in 47 multiple myeloma cell lines against the NCATS MIPE library collection: PCM6_Riken cell viability assay (AID 1919870); note: nearly all actives have a fitted effect of over 30% in size; note: potency is the fitted concentration of half-maximal effect
In short: (§1)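 MIPE 4.0 approved/investigational drugs; 500 cells/well; 48 h 37 °C humidified 5% CO2; CTG luminescence readout; DMSO = 100%, media = 0% viability.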

[2] = Quantitative High-Throughput drug screen in 47 multiple myeloma cell lines against the NCATS MIPE library collection: KMS11_JCRBsus cell viability assay (AID 1919873); note: nearly all actives have a fitted effect of over 50% in size; note: potency is the fitted concentration of half-maximal effect
In short: as §1

[3] = test system: C2A; test: qHTS profiling for inhibitors of Plasmodium falciparum proliferation (AID 504749); note: nearly all actives have a fitted effect of over 60% in size; note: potency is the fitted concentration of half-maximal effect;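 for activity, negative = inhibition: 0% = DMSO vehicle and full inhibition = artemisinin control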; details: P. falciparum in erythrocytes, SYBR Green DNA, 72 h; series mostly up to 28.7 µM
In short: (§2)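 Parasite proliferation within erythrocytes, 72 h exposure. Endpoint: SYBR Green I fluorescence after overnight lysis at room temperature. Controls: 0.29 uM artemisinin, DMSO.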

[4] = test system: CP191; test: as above; details: P. falciparum in erythrocytes, SYBR Green DNA, 72 h; series mostly up to 28.7 µM
In short: as §2

[5] = test system: CP192; test: as above; details: P. falciparum in erythrocytes, SYBR Green DNA, 72 h; series mostly up to 28.7 µM
In short: as §2

[6] = qHTS drug screen for cell cycle checkpoint inhibitors in PARPi-resistant BRCA-mutant ovarian cancer cell lines. (AID 1963452; calls by dose curve); details: PEO1/OlaR viability, CellTiter-Glo luminescence, 96 h, stronger effect = lower value
In short: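 PEO1, PEO4 and PEO1/OlaR ovarian cancer cells, 600 per well, exposed 96 h at 37C to a dilution series. Viability read by CellTiter-Glo luminescence, normalized to DMSO and empty wells; activity summarized as Z-AUC.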

[7] = Quantitative High-Throughput drug screen in 47 multiple myeloma cell lines against the NCATS MIPE library collection: RPMI8226_ATCC cell viability assay (AID 1919871); note: nearly all actives have a fitted effect of over 30% in size; note: potency is the fitted concentration of half-maximal effect
In short: as §1

[8] = Quantitative High-Throughput drug screen in 47 multiple myeloma cell lines against the NCATS MIPE library collection: OPM2_DSMZ cell viability assay (AID 1919872); note: nearly all actives have a fitted effect of over 30% in size; note: potency is the fitted concentration of half-maximal effect
In short: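 Inhibition of cell viability is measured here. Each line was plated at 500 cells per well, treated with MIPE 4.0 drugs, kept 48 hours at 37C, then assayed for ATP content by CellTiter-Glo luminescence.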

[9] = Quantitative High-Throughput drug screen in 47 multiple myeloma cell lines against the NCATS MIPE library collection: KMS28BM_JCRB cell viability assay (AID 1919874); note: nearly all actives have a fitted effect of over 35% in size; note: potency is the fitted concentration of half-maximal effect
In short: as §1

[10] = qHTS for identification of novel therapeutic agents for treatment of microphthalmiaassociated transcription factor (MiT) renal cell carcinoma (RCC) (AID 1963991); details: CellTiter-Glo, 48 h, stronger effect = lower value;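 note: curves scaled with 100% = DMSO viability and 0% = empty wells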
In short: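 UOK109/UOK124/UOK145 (TFE3 fusions, three partners); 500 cells/well; MIPE v4.0, 1912 cpds, 11 conc.; 48 h, 37 C; CellTiter-Glo, 15 min RT; lum. Norm.: DMSO 100%, empty 0%.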

[11] = qHTS profiling for inhibitors of Plasmodium falciparum proliferation (AID 504749); note: nearly all actives have a fitted effect of over 60% in size; note: potency is the fitted concentration of half-maximal effect;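 for activity, negative = inhibition: 0% = DMSO vehicle and full inhibition = artemisinin control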; details: P. falciparum in erythrocytes, SYBR Green DNA, 72 h, at 28.7 µM (top of the series)
In short: as §2

[12] = test system: 3D7; test: as above; details: P. falciparum in erythrocytes, SYBR Green DNA, 72 h; series mostly up to 28.7 µM
In short: as §2

[13] = test system: 7G8; test: as above; details: P. falciparum in erythrocytes, SYBR Green DNA, 72 h; series mostly up to 28.7 µM
In short: as §2

[14] = test system: AA1029; test: as above; details: P. falciparum in erythrocytes, SYBR Green DNA, 72 h; series mostly up to 28.7 µM
In short: as §2

[15] = test system: AS120; test: as above; details: P. falciparum in erythrocytes, SYBR Green DNA, 72 h; series mostly up to 28.7 µM
In short: as §2

[16] = test system: ATS189; test: as above; details: P. falciparum in erythrocytes, SYBR Green DNA, 72 h; series mostly up to 28.7 µM
In short: as §2

[17] = test system: ATS95; test: as above; details: P. falciparum in erythrocytes, SYBR Green DNA, 72 h; series mostly up to 28.7 µM
In short: as §2

[18] = test system: CP185; test: as above; details: P. falciparum in erythrocytes, SYBR Green DNA, 72 h; series mostly up to 28.7 µM
In short: as §2

[19] = Quantitative High-Throughput drug screen in 47 multiple myeloma cell lines against the NCATS MIPE library collection: PE2_PLB cell viability assay (AID 1919869); note: potency is the fitted concentration of half-maximal effect; nearly all actives have a fitted effect of over 35% in size
In short: as §1

[20] = measured here: PEO1 parental Z-AUC
[21] = TFE3-RCC UOK109 viability, measured here: UOK109 Z-AUC
[22] = TFE3-RCC viability, measured here: UOK124 Z-AUC
[23] = TFE3-RCC viability, measured here: UOK145 Z-AUC

Question: Which Potency [1] does the source give for CC(C)(C)NC(=O)[C@H]1CN(Cc2cccnc2)CCN1C[C@@H](O)C[C@@H](Cc1ccccc1)C(=O)N[C@H]1c2ccccc2C[C@H]1O here?
Answer: The Potency was 8.33 µM (active).

Question: What about the Potency [2] of the same compound?
Answer: The Potency was 18.7 µM (active).

Question: And the Potency [3]?
Answer: Its Potency is 10 µM (active).

Question: What about the Potency [4] of the same compound?
Answer: The Potency was 8.91 µM (active).

Question: What about the Potency [5] of the same compound?
Answer: The Potency was 10.7 µM (active).

Question: With NCC(=O)Nc1ccc(-n2nc(C(F)(F)F)cc2-c2ccc3c(ccc4ccccc43)c2)cc1 as the compound, how does the Potency [1] read?
Answer: The Potency was 20.9 µM (active).

Question: What about the Z-AUC [6] of the same compound?
Answer: Its Z-AUC is 0.362 (inactive).

Question: What about the Z-AUC [6, 20] of the same compound?
Answer: The Z-AUC was -0.764.

Question: What about the Z-AUC ([6]; measured here: PEO4 Z-AUC) of the same compound?
Answer: Its Z-AUC is -0.389.

Question: Which results are given for C=CC(=O)N1CCC[C@@H](n2nc(-c3ccc(Oc4ccccc4)cc3)c3c(N)ncnc32)C1?
Answer: Potency [7]: 20.9 µM (active); Z-AUC [6]: 0.296 (inactive); Z-AUC [6, 20]: 0.501; Z-AUC ([6]; measured here: PEO4 Z-AUC): 0.517

Question: For Nc1ccn([C@@H]2CS[C@H](CO)O2)c(=O)n1, which Potency [7] is on record?
Answer: Its Potency is “inactive”.

Question: And the Potency [8]?
Answer: Its Potency is “inactive”.

Question: What about the Potency [9] of the same compound?
Answer: The Potency was “inactive”.

Question: What about the Z-AUC [6] of the same compound?
Answer: The Z-AUC was -0.72 (inactive).

Question: What about the Z-AUC [6, 20] of the same compound?
Answer: Its Z-AUC is -0.233.

Question: And the Z-AUC ([6]; measured here: PEO4 Z-AUC)?
Answer: Its Z-AUC is -0.547.

Question: And the z-score [10, 21]?
Answer: The z-score was -0.159.

Question: What about the z-score [10, 22] of the same compound?
Answer: The z-score was 0.923.

Question: And the z-score [10, 23]?
Answer: The z-score was 0.391.

Question: What about the activity, negative = inhibition ([11]; parasite line A) of the same compound?
Answer: The activity, negative = inhibition was 3.35% (inactive) and 3.28% (inactive).

Question: And the activity, negative = inhibition ([11]; parasite line B)?
Answer: The activity, negative = inhibition was 12% (inactive) and -4.61% (inactive).

Question: And the Potency [12]?
Answer: Its Potency is “inactive”.

Question: What about the Potency [13] of the same compound?
Answer: Its Potency is “inactive”.

Question: And the Potency [14]?
Answer: Its Potency is “inactive”.

Question: What about the Potency [15] of the same compound?
Answer: The Potency was “inactive”.

Question: What about the Potency [16] of the same compound?
Answer: The Potency was “inactive”.

Question: What about the Potency [17] of the same compound?
Answer: Its Potency is “inactive”.

Question: What about the Potency [3] of the same compound?
Answer: Its Potency is “inactive”.

Question: And the Potency [18]?
Answer: The Potency was “inactive”.

Question: And the Potency [4]?
Answer: Its Potency is “inactive”.

Question: And the Potency [5]?
Answer: The Potency was “inactive”.

Question: With Cn1c2cc(S(C)=O)sc2c2cnn(Cc3cccc(N)c3)c(=O)c21 (stereo not given) as the compound, how does the Potency [1] read?
Answer: Its Potency is “inactive”.

Question: And the Potency [7]?
Answer: Its Potency is “inactive”.

Question: What about the Potency [8] of the same compound?
Answer: Its Potency is “inactive”.

Question: And the Potency [2]?
Answer: The Potency was “inactive”.

Question: And the Potency [9]?
Answer: The Potency was “inactive”.

Question: What about the z-score [10, 21] of the same compound?
Answer: Its z-score is 0.336.

Question: What about the z-score [10, 22] of the same compound?
Answer: The z-score was 0.595.

Question: What about the z-score [10, 23] of the same compound?
Answer: Its z-score is 0.401.

Question: What does the source list for CS(=O)(=O)c1ccc(-c2cnc(N)c(C(=O)Nc3ccccc3)n2)cc1?
Answer: Potency [7]: inactive; Potency [8]: inactive; Potency [9]: inactive; Z-AUC [6]: -0.54 (inactive); Z-AUC [6, 20]: -0.901; Z-AUC ([6]; measured here: PEO4 Z-AUC): -1.14; z-score [10, 21]: 0.172; z-score [10, 22]: 0.911; z-score [10, 23]: 0.761

Question: With Cc1coc2c1C(=O)C(=O)c1c-2ccc2c1CCCC2(C)C as the compound, how does the Potency [8] read?
Answer: The Potency was 16.6 µM (active).

Question: What about the Potency [9] of the same compound?
Answer: The Potency was “inactive”.

Question: What about the Z-AUC [6] of the same compound?
Answer: Its Z-AUC is 1.2 (inactive).

Question: And the Z-AUC [6, 20]?
Answer: Its Z-AUC is 0.989.

Question: And the Z-AUC ([6]; measured here: PEO4 Z-AUC)?
Answer: Its Z-AUC is 0.949.

Question: For Cn1cc(-c2ccncc2)c(-c2ccc(OCc3ccc4ccccc4n3)cc2)n1, which Potency [19] is on record?
Answer: The Potency was 5.9 µM (active).

Question: What about the Potency [2] of the same compound?
Answer: The Potency was 8.33 µM (active).

Question: And the Z-AUC [6]?
Answer: The Z-AUC was 0.205 (inactive).

Question: What about the Z-AUC [6, 20] of the same compound?
Answer: Its Z-AUC is -0.209.

Question: And the Z-AUC ([6]; measured here: PEO4 Z-AUC)?
Answer: The Z-AUC was 0.0189.

Question: Which results are given for Clc1ccc2ncc(-c3cccc(NC4CNC4)n3)n2c1?
Answer: Potency [1]: 18.7 µM (active); Potency [7]: 20.9 µM (active); Potency [2]: 20.9 µM (active)

Question: What does the source list for Fc1cc(-c2cccc3ncc(-c4cnn(C5CCNCC5)c4)nc23)cc(F)c1CN1CCOCC1?
Answer: Potency [1]: 7.43 µM (active); Potency [9]: 26.4 µM (active)

Question: For COc1ccc(CC2SC(=O)NC2=O)cc1C(=O)NCc1ccc(C(F)(F)F)cc1 (stereo not given), which Potency [1] is on record?
Answer: Its Potency is 7.43 µM (active).

Question: What about the Potency [7] of the same compound?
Answer: The Potency was “inactive”.

Question: And the Potency [9]?
Answer: Its Potency is “inactive”.

Question: What about the Z-AUC [6] of the same compound?
Answer: Its Z-AUC is 1.34 (inactive).

Question: What about the Z-AUC [6, 20] of the same compound?
Answer: The Z-AUC was 1.11.

Question: What about the Z-AUC ([6]; measured here: PEO4 Z-AUC) of the same compound?
Answer: Its Z-AUC is 1.12.

Question: Which Potency [1] does the source give for Cn1c(CNc2ccc(C(=N)N)cc2)nc2cc(C(=O)N(CCC(=O)O)c3ccccn3)ccc21 here?
Answer: Its Potency is “inactive”.

Question: And the Potency [7]?
Answer: Its Potency is “inactive”.

Question: What about the Potency [8] of the same compound?
Answer: The Potency was “inactive”.

Question: What about the Potency [9] of the same compound?
Answer: Its Potency is “inactive”.

Question: And the Z-AUC [6]?
Answer: The Z-AUC was 3.54 (inactive).

Question: And the Z-AUC [6, 20]?
Answer: The Z-AUC was 3.55.

Question: What about the Z-AUC ([6]; measured here: PEO4 Z-AUC) of the same compound?
Answer: Its Z-AUC is 3.92.

Question: What about the z-score [10, 21] of the same compound?
Answer: The z-score was 1.13.

Question: What about the z-score [10, 22] of the same compound?
Answer: Its z-score is 1.05.

Question: And the z-score [10, 23]?
Answer: Its z-score is 1.25.

Question: With CCC(=C(c1ccccc1)c1ccc(OCCN(C)C)cc1)c1ccccc1 as the compound, how does the Potency [1] read?
Answer: The Potency was 23.5 µM (active).

Question: And the Potency [2]?
Answer: The Potency was 20.9 µM (active).

Question: What about the Potency [9] of the same compound?
Answer: The Potency was 20.9 µM (active).

Source: PubChem BioAssay (NCATS)
